Measured values as given in PubChem BioAssay (NCI).
About 83,000 compounds went through this panel and 20% of them were active in at least one assay; those are over-represented in the sample as a whole.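 The endpoint reported here, percent growth, reads 100 for growth as untreated, 0 for no net growth and -100 for all cells dead.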 The source made the active and inactive calls.

test system: ACHN renal; assay: NCI-60 one-dose screen, 48 h (100 = growth as untreated, 0 = no growth, -100 = all killed); conditions: 10 µM unless noted
Protocol: Growth inhibition of the ACHN human tumor cell line is measured as a screen for anti-cancer activity. Cells are grown in 96 well plates and exposed to the test compound for 48 hours. Compounds are tested at a single concentration, which is 10^-5 M for most compounds. The reported endpoint is percent growth (GI% or GIPRCNT), where numbers from 0 - 100% represent growth inhibition, and numbers from -100% - 0 represent cell death. For example, a value of 40 represents 60% growth inhibition. A value of 0 means no net growth occurred over the course of the experiment. A value of -40 indicates 40% of cells at the beginning of the experiment died by the end of the experiment. A value of -100 means all cells are dead at the end of the experiment.
NCI-60 Human Tumor Cell Lines Screen was performed using the standard one-dose NCI protocol, which is described in more detail at https://dtp.cancer.gov/discovery_development/nci-60/default.htm.
Compounds with GIPRCNT values below 10 were considered active. Activity score was based on GIPRCNT using the following formula: […]
Score is 0 for GIPRCNT values of 100 or above, 50 for GIPRCNT values of 0, and 100 for GIPRCNT values of -100.

Row | Compound | growth
1 | Cc1ccc(CN2CCC(C(=O)Nc3ccc(-c4cc5ccccc5[nH]4)cc3)CC2)o1 | 44.3% (inactive)
2 | CC/C=C\C[C@H](O)C/C=C1/C(=O)C=C[C@@H]1C/C=C\CCCC(=O)OCCS(=O)(=O)c1ccccc1 | 86.3% (inactive)
3 | O=C(CSc1nc2ccccc2c(=O)n1-c1ccccc1)Nc1ccc(C(=O)/C=C/c2ccc(Cl)cc2)cc1 | 102% (inactive)
4 | COc1ccc2[nH]c(O)c(N=NC(=O)c3oc4ccccc4c3C)c2c1 | -50.9% (active)
5 | Cc1ccc(F)cc1NC(=O)c1cc(Cl)ccc1Nc1ccccc1 | 42.3% (inactive)
6 | Cc1ccc2[nH]c(=O)cc(-n3nncc3Cn3c4ccccc4c4ccccc43)c2c1 | 90% (inactive)
7 | O=C(Nc1ccccc1O)c1ccc(-c2ccc(Cl)cc2Cl)o1 | 102% (inactive)
8 | Cc1c(-c2noc(-c3ccc([N+](=O)[O-])cc3)n2)no[n+]1[O-] | 89.2% (inactive)
9 | O=C(Cc1ccccc1)NC(c1ccc(Cl)cc1)c1c(O)ccc2ccccc12 (stereo not given) | 10.1% (inactive)
10 | Nc1no[n+]([O-])c1-c1nnc2c(n1)-c1ccccc1C2=O | 16% (inactive)
11 | COc1ccc(/C=C/C(=O)c2c(C)nc3ccccc3c2/C=C/c2ccccc2)cc1O | 62.2% (inactive)
12 | COc1cc(/C=C2\CCC/C(=C\c3cc(CN4CCCCC4)c(O)c(OC)c3)C2=O)cc(CN2CCCCC2)c1O | 83.8% (inactive)
13 | Cc1ccc(OCCCCCCNCCO)c(C)c1 | 15.3% (inactive)
14 | O=c1c2cccc(F)c2sc2c(N3CCNCC3)nc3ccccc3c12 | 16% (inactive)
15 | COC(=O)c1c2c(c(C)[n+]([O-])c1C)C(=O)C(NCc1ccc(Br)cc1)=CC2=O | 32.6% (inactive)
16 | O=c1cc(-c2ccccc2)oc2cc(OCc3cn(Cc4ccc(F)cc4)nn3)cc(OCc3cn(Cc4ccc(F)cc4)nn3)c12 | 7.3% (active)
17 | Cc1cc2c(c(C)c1Cl)C(=O)/C(=C/c1cccc([N+](=O)[O-])c1)O2 | 107% (inactive)
18 | NS(=O)(=O)c1ccc(CCN=C=S)cc1 | -70.7% (active)
19 | COc1cc2nc(NC3CCC3)nc(NC3CCN(C(C)C)CC3)c2cc1OC | 57.2% (inactive)
20 | CCC(C)(C)C(=O)O[C@H]1C[C@@H](C)C=C2C=C[C@H](C)[C@H](CC[C@@H]3CC=CC(=O)O3)[C@H]21 | 70.9% (inactive)

Row | Compound | growth
21 | O=C(O)CCCN1C(=O)C2C3CCC(C3)C2C1=O (stereo not given) | 109% (inactive)
22 | O=C(Nc1ccc(N2CCNCC2)cn1)c1[nH]ncc1Nc1ncnc2sc3c(c12)CCC3 | -76.5% (active)
23 | COc1ccc(Cn2c(Br)c3c(c2-c2cc(OC)c(OC)c(OC)c2)CCc2sc(NC(=O)c4ccc(OC)cc4)nc2-3)cc1 | 97.5% (inactive)
24 | Cn1c(=O)n(C)c2cc(CNCCNc3ccnc4cc(Cl)ccc34)ccc21 | 4.21% (active)
25 | Cc1nc2ccccc2c(/C=C/c2ccccc2)c1C(=O)/C=C/c1ccc(Cl)cc1 | 14.3% (inactive)
26 | CN1C(=O)N(C)C2C1NN=c1s/c(=C\c3ccc(Cl)cc3Cl)c(=O)n12 (stereo not given) | 29% (inactive)
27 | CC(=O)c1ccc(Cc2ccc(C(C)=O)s2)s1 | 100% (inactive)
28 | Cc1ccc2cccc(Oc3ccc(Nc4ncnc5onc(-c6ccccc6)c45)cc3)c2n1 | 80.1% (inactive)
29 | CCOc1cc2c(cc1OCC)C(c1cc(C)c(O)c(C)c1)NCC2 (stereo not given) | 94.2% (inactive)
30 | COc1cc(NC(=O)CCSc2nc3ccccc3c(=O)n2CCc2ccccn2)cc(OC)c1OC | 91% (inactive)
31 | COc1c(B(O)O)cccc1-c1nc2ccc3n[nH]c(F)c3c2c2c1CCCC2 | 65.9% (inactive)
32 | COc1ccc(C2=Nn3c(NN)nnc3SC2)cc1 | 103% (inactive)
33 | Cc1cccc2c(=O)c3c(sc12)c(N1CCNCC1)nc1ccccc13 | 46% (inactive)
34 | COc1ccc(CSc2nnc(SCC(=O)Nc3ccc(Cl)cc3)s2)cc1 | 59.9% (inactive)
35 | O=c1oc2ccc(F)cc2c(=O)n1-c1ccc(F)cc1F | 36.3% (inactive)
36 | C=CCN1C(=O)/C(=c2\sc3n(c2=O)NC2C(N=3)N(CC)C(=O)N2CC)c2ccccc21 (stereo not given) | 52.9% (inactive)
37 | COc1ccc(-c2cc(=O)c3c(OC)c4ccoc4c(/C=C/C=O)c3o2)cc1 | 75.4% (inactive)
38 | O=c1c(-c2nc3ccccc3[nH]2)cc2ccccc2n1Cc1cn(Cc2ccccc2Cl)nn1 | 12.2% (inactive)
39 | O=c1oc2ccc(Br)cc2c(=O)n1-c1ccc(Cl)cc1F | 2.66% (active)
40 | CC1(C)CC2(C)OC2C2(C1)N=NC(=Nc1ccccc1)O2 (stereo not given) | 21.2% (inactive)
